# From PubChem BioAssay AID2726 (Broad Institute, 2010)
# The list shows a part of the results. A number with no mark means an inactive call.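 Rule for the calls: active = every replicate shows growth inhibition above 50%; inconclusive = at least half, but not all, replicates pass that cutoff; inactive = fewer than half of replicates pass it.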
# Experiment: inhibitors of JMH597 bacterial growth – JMH597 strain, OD600 absorbance, counter-screen for AI-2 quorum sensing project, confirmation (AID 2726)
# Conditions: Vibrio harveyi JMH597 growth, 9 h, at 7.5 µM, hits give high values, lacks LuxN and CqsS sensors
row,Compound,growth inhibition [%]
1,O=C(COC(=O)C1CCCCC1)Nc1ccc([N+](=O)[O-])cc1,-6.27
2,COC(=O)c1ccc(SCc2ccccc2)nc1,13.9
3,Cc1ccccc1C(=O)Nc1ccc(N2CCCCCC2)cc1,25.5
4,S=C(NCc1ccc(Cl)cc1)NC1CCCCC1,11.3
5,O=C(Nc1ccc(F)c(Cl)c1)C1CCN(S(=O)(=O)c2cccnc2)CC1,-9.31
6,CCOc1ccc(/C=N/NC(N)=S)cc1,8.81
7,Cc1cc(C(=O)OCC(=O)Nc2ccc(F)c(F)c2)c(C)o1,2.76
8,COc1cccc(NC(=O)NCc2ccc(F)cc2)c1,-8.06
9,N/C(=N\OC(=O)CCc1ccccc1)c1cccnc1,3.39
10,Cc1nn(CC(=O)Nc2ccc(F)cc2)c(=O)c2ccccc12,2.73
11,O=C(Cn1cnc2ccccc2c1=O)Nc1cccc(S(=O)(=O)N2CCCCC2)c1,22.5
12,CN(Cc1cnccn1)C(=O)c1cc(COc2cccc(C(F)(F)F)c2)on1,4.24
13,COc1ccc(/C(N)=N/OC(=O)Cc2ccccc2)cc1,15.4
14,O=C(/C=C/c1ccc2c(c1)OCCO2)c1ccc(O)cc1,2.39
15,Cc1ccsc1C(=O)OCC(=O)c1cc2ccccc2o1,32.2
16,CCOC(=O)c1nn(-c2cccc(C)c2)cc1C(=O)c1ccccc1,-8.39

row,Compound,growth inhibition [%]
1,COC(=O)C1CCN(C(=O)c2ccc3oc(Cc4ccc(Cl)cc4)nc3c2)CC1,26.4
2,O=C(c1cc(-c2cccc(O)c2)on1)N1CCc2ccccc2C1,14.2
3,CC(C)(C)c1ccc(OC2=CS(=O)(=O)c3ccccc32)cc1,31.5
4,Cc1ccc(Cc2nc(-c3cccc(C)c3)no2)cc1,30.5
5,O=C(COc1ncnc2ccccc12)NC(=O)NCc1ccccc1,17.5
6,O=C1COc2ccc(S(=O)(=O)Nc3ccc(OC(F)(F)F)cc3)cc2N1,41.4
7,Cc1cc(CN(C)C(=O)c2cc(COc3ccc(C)c(C)c3)on2)n[nH]1,25.5
8,CC(=O)c1cccc(OCc2cc(C(=O)NC(C)Cc3cccnc3)no2)c1 (configuration not stated),1.63
9,Cc1cccc(CSc2ccc(-c3cccs3)nn2)c1,18.7
10,O=C(CCC(=O)c1cccs1)Nc1nc2ccccc2s1,-16.4
11,Cc1ccc(Oc2cnn(-c3ccccc3)c(=O)c2Br)cc1,-6.12
12,O=C(/C=C/c1ccc2c(c1)OCO2)NCc1ccc(F)cc1,4.99
13,Cc1ccc(NS(=O)(=O)c2ccc3c(c2)NC(=O)CO3)cc1,-1.97
14,Cc1ccccc1NC(=O)CCOc1ccccc1,-12.9
15,Cc1ccc(NC(=O)C2CC2c2ccccc2)cc1 (configuration not stated),-14.1
16,CC(CNc1ccc([N+](=O)[O-])cc1)NC(=O)c1ccccc1Br (configuration not stated),16.7
